In PubChem BioAssay (EPA / NIEHS):
Calls of active or inactive are those of the source. Rule for the calls: active = hit-call score of the fitted dose curve at least 0.9, where 1 is the maximum; inactive = score below 0.9.

Tests used:
[1] = ATG_GLI_CIS: Attagene CIS-FACTORIAL HepG2 Assay for human Zinc Finger Protein GLI1 (AID 2282945); conditions: HepG2, Attagene cis-factorial reporter mRNA, GLI element; actives raise or lower the signal
Procedure, shortened: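 HepG2 cells transiently transfected with cis-promoter multiplexed reporter units report endogenous transcription factor activity. After 24 h chemical exposure, reporter mRNA was quantified by RT-PCR, 6-FAM labelling, HpaI digestion and capillary electrophoresis, with bidirectional fitting against DMSO.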

[2] = target: Bile acid receptor (Homo sapiens) (UniProt Q96RI1); experiment: ATG_IR1_CIS: Attagene CIS-FACTORIAL HepG2 Assay for human Nuclear Receptor Subfamily 1 Group H Member 4 (NR1H4), IR1 submotif (AID 2282946); conditions: IR1 reporter transcription, actives raise or lower the signal
Chain of Bile acid receptor (Homo sapiens) (Q96RI1 whole entry, looked up): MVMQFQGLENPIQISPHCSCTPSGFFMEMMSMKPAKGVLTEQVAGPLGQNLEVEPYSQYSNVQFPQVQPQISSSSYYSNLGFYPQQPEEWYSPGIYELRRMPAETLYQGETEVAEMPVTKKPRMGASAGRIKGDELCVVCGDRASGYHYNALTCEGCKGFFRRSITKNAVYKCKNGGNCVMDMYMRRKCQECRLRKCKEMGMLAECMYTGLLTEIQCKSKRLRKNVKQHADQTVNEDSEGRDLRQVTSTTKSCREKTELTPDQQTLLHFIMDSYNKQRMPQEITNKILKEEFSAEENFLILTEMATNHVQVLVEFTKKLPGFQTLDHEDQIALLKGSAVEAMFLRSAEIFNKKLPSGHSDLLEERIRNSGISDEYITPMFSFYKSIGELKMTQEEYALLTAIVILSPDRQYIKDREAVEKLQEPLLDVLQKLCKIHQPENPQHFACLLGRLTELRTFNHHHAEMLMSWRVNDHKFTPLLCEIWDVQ
Procedure, shortened: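 Transient MRTU transfection, HepG2; 24 h dosing; RNA → RT-PCR → 6-FAM primer extension → HpaI digest → capillary electrophoresis fluorescence. Gain/loss of signal fitted relative to DMSO.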

[3] = ATG_GRE_CIS: Attagene CIS-FACTORIAL HepG2 Assay for human Glucocorticoid Response Elements (GRE) (AID 2282947); conditions: HepG2 GRE cis-reporter, Attagene multiplex mRNA; actives raise or lower the signal
Procedure, shortened: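 HepG2 cells transiently transfected with multiple cis-promoter reporter units measure endogenous TF activity; 24 h compound exposure. Reporter mRNA quantified by RT-PCR, FAM labelling, HpaI digestion and capillary electrophoresis; bidirectional fit vs DMSO baseline.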

[4] = ATG_ISRE_CIS: Attagene CIS-FACTORIAL HepG2 Assay for human Interferon Regulatory Factor 1 (IRF1) binding to an Interferon-Stimulated Response Element (ISRE) (AID 2282948); conditions: HepG2 ISRE cis-reporter (Attagene), mRNA transcription readout; actives raise or lower the signal
Procedure, shortened: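 Transiently transfected HepG2 cells carrying cis-element reporter units, dosed 24 hours. Reporter mRNA quantified by RT-PCR, fluorescent primer extension, HpaI digestion and capillary electrophoresis. Bidirectional fitting relative to DMSO.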

[5] = ATG_M_32_CIS: Attagene CIS-FACTORIAL HepG2 Assay for M32 Transcription Factor (Internal Marker) (AID 2282949); conditions: HepG2 Attagene cis-factorial M32 reporter, mRNA; actives raise or lower the signal;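 note: background control marker of the multiplexed CIS panel rather than a real target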
Procedure, shortened: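 Following 24 h chemical exposure of HepG2 cells transiently expressing cis-promoter reporter constructs, reporter transcript levels were determined by RT-PCR with fluorescent labelling and capillary electrophoresis, then fitted bidirectionally against DMSO.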

[6] = ATG_M_06_CIS: Attagene CIS-FACTORIAL HepG2 Assay for M06 Transcription Factor (Internal Marker) (AID 2282950); conditions: HepG2 Attagene CIS-FACTORIAL M06 internal marker reporter; actives raise or lower the signal
Procedure, shortened: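 Steps: transfect HepG2 with multiplexed cis-element reporter constructs; dose chemical 24 h; extract RNA with DNase treatment; reverse-transcribe, PCR-amplify, 6-FAM label, HpaI digest; separate fragments by capillary electrophoresis. Activity fitted both directions versus DMSO.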

[7] = target: Hypoxia-inducible factor 1-alpha (Homo sapiens) (UniProt Q16665); experiment: ATG_HIF1a_CIS: Attagene CIS-FACTORIAL HepG2 Assay for human Hypoxia Inducible Factor 1 (HIF1A) (AID 2282951); conditions: HepG2 Attagene cis-factorial HIF1a reporter transcription; actives raise or lower the signal
Chain of Hypoxia-inducible factor 1-alpha (Homo sapiens) (Q16665 whole entry, looked up): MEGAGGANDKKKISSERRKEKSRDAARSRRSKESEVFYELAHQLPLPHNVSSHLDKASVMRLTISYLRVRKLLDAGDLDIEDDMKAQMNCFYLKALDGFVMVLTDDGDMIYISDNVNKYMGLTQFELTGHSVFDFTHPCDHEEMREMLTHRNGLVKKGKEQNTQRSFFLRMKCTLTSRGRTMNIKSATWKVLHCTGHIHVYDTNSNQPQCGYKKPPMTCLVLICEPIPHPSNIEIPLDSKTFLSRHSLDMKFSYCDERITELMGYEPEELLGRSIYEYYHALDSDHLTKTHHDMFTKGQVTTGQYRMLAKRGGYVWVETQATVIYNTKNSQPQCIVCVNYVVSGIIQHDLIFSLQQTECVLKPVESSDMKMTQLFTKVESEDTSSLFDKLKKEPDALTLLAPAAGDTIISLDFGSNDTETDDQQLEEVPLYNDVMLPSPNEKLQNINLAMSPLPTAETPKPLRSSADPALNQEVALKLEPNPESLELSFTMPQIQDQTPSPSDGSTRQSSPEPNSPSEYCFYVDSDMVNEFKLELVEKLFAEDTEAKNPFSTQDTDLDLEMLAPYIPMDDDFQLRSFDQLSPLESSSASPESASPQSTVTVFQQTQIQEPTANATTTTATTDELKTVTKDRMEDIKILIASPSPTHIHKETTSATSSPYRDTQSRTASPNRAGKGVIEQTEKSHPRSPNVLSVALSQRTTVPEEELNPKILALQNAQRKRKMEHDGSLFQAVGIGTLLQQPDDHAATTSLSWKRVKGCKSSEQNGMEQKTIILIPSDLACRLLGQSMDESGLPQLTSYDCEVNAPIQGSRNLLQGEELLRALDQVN
Procedure, shortened: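 HepG2, transient cis-reporter library, 24 h dosing. RNA → RT (oligo dT) → PCR → 6-FAM primer extension → HpaI → CE. Bidirectional curve fit vs DMSO.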

[8] = target: Hepatocyte nuclear factor 6 (Homo sapiens) (UniProt Q9UBC0); experiment: ATG_HNF6_CIS: Attagene CIS-FACTORIAL HepG2 Assay for human Hepatocyte Nuclear Factor 6 (HNF6) (AID 2282952); conditions: HepG2 Attagene cis-factorial HNF6 reporter transcription; actives raise or lower the signal
Chain of Hepatocyte nuclear factor 6 (Homo sapiens) (Q9UBC0 whole entry, looked up): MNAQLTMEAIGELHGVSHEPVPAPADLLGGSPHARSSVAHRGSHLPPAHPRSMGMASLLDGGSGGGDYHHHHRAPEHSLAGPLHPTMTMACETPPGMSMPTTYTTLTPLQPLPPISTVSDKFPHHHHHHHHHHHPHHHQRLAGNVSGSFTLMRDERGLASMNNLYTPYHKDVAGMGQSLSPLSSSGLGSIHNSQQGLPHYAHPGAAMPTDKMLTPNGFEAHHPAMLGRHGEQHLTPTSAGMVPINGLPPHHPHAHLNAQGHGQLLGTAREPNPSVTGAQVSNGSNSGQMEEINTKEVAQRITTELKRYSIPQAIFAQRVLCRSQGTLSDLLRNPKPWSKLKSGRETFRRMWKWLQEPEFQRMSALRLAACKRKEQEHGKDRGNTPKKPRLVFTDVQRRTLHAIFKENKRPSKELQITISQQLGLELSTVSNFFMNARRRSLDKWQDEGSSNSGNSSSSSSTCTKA
Procedure, shortened: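 Multiplexed mRNA reporter assay in transfected HepG2; 24 h dosing; RT-PCR plus capillary electrophoresis fluorescence; DMSO-referenced bidirectional curve fitting.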

[9] = target: Heat shock factor protein 1 (Homo sapiens) (UniProt Q00613); experiment: ATG_HSE_CIS: Attagene CIS-FACTORIAL HepG2 Assay for human Heat Shock Transcription Factor 1 (HSE) (AID 2282953); conditions: HepG2 HSE cis-reporter, Attagene RNA transcription; actives raise or lower the signal
Chain of Heat shock factor protein 1 (Homo sapiens) (Q00613 whole entry, looked up, the tested form may be a part): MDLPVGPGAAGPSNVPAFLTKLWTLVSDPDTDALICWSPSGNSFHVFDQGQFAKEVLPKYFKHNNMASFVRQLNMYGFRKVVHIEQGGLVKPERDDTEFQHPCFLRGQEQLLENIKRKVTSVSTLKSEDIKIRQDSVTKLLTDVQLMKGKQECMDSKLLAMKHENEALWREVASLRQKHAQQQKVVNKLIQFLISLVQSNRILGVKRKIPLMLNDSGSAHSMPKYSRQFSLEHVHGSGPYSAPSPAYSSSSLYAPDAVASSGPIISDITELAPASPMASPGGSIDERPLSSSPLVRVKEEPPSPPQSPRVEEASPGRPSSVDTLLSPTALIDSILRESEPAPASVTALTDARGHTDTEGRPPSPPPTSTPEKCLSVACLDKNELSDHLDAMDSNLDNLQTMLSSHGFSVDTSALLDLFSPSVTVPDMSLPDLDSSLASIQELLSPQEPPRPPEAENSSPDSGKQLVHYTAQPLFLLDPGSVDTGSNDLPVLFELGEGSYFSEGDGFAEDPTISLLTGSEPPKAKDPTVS
Procedure, shortened: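 Cells were transfected with cis-element-driven reporter constructs, dosed for 24 h, then total RNA was reverse-transcribed and reporter cDNA amplified, FAM-labelled and digested with HpaI. Fragments were resolved by capillary electrophoresis; gain or loss was fitted against DMSO.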

[10] = ATG_MRE_CIS: Attagene CIS-FACTORIAL HepG2 Assay for human Metal Responsive Element (MRE) (AID 2282954); conditions: HepG2 MRE cis-reporter transcription, Attagene multiplex; actives raise or lower the signal
Procedure, shortened: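 HepG2 cells transiently transfected with multiple cis-element reporter units measure endogenous MTF1-driven transcription. After 24 h compound exposure, reporter mRNA is quantified by RT-PCR with 6-FAM labelling, HpaI digestion and capillary electrophoresis; bidirectional fits versus DMSO.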

[11] = ATG_PBREM_CIS: Attagene CIS-FACTORIAL HepG2 Assay for human Phenobarbital-responsive Enhancer Module (PBREM) (AID 2282955); conditions: HepG2 PBREM cis-reporter, Attagene multiplexed transcription; actives raise or lower the signal
Procedure, shortened: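 HepG2, transient MRTU transfection, 24 h dosing; RNA → oligo(dT) RT → PCR → 6-FAM extension → HpaI → CE. Bidirectional fit vs DMSO.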

[12] = target: Paired box protein Pax-6 (Homo sapiens) (UniProt P26367); experiment: ATG_Pax6_CIS: Attagene CIS-FACTORIAL HepG2 Assay for human Paired Box 6 (PAX6) (AID 2282956); conditions: HepG2 CIS-FACTORIAL PAX6 reporter transcription, RNA readout; actives raise or lower the signal
Chain of Paired box protein Pax-6 (Homo sapiens) (P26367 whole entry, looked up): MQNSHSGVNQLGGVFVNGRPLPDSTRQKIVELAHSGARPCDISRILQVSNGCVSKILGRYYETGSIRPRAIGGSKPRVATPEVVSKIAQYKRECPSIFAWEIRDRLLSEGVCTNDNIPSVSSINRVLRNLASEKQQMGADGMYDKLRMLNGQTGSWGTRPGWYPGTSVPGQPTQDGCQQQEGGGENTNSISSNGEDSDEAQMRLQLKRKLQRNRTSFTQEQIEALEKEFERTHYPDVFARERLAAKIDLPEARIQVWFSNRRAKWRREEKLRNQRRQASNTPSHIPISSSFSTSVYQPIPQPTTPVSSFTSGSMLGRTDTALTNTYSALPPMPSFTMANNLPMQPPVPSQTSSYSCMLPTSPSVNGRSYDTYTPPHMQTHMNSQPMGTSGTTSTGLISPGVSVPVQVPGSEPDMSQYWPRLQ
Procedure, shortened: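 HepG2 cells transiently transfected with cis-promoter-driven multiplexed reporter units sensing endogenous transcription factor activity; 24 h chemical exposure. Reporter mRNA quantified by RT-PCR, 6-FAM labelling, HpaI digestion and capillary electrophoresis; bidirectional fit versus DMSO baseline.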

[13] = ATG_PXRE_CIS: Attagene CIS-FACTORIAL HepG2 Assay for human Pregnane X Receptor Element (PXRE) (AID 2282957); conditions: HepG2 Attagene CIS-FACTORIAL PXRE reporter, mRNA; actives raise or lower the signal
Procedure, shortened: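 Cells: HepG2, transiently transfected reporter units under cis promoter control. Exposure: 24 h. Detection: reporter mRNA via RT-PCR/CE fluorescence; bidirectional fitting, DMSO-referenced.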

[14] = ATG_Sox_CIS: Attagene CIS-FACTORIAL HepG2 Assay for human SRY-box transcription factor (SOX) (AID 2282960); conditions: HepG2 Attagene cis-factorial SOX reporter, mRNA; actives raise or lower the signal
Procedure, shortened: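 Cells were transfected with reporter constructs under cis-regulatory promoters, then exposed to chemicals for 24 h. Reporter transcripts were quantified by fluorescence after RT-PCR and capillary electrophoresis; activity was fitted in both directions against DMSO.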

[15] = target: Transcription factor Sp1 (Homo sapiens) (UniProt P08047); experiment: ATG_Sp1_CIS: Attagene CIS-FACTORIAL HepG2 Assay for human Specificity Protein 1 (Sp1) (AID 2282961); conditions: HepG2 Sp1 cis-reporter transcription, actives raise or lower the signal
Chain of Transcription factor Sp1 (Homo sapiens) (P08047 whole entry, looked up): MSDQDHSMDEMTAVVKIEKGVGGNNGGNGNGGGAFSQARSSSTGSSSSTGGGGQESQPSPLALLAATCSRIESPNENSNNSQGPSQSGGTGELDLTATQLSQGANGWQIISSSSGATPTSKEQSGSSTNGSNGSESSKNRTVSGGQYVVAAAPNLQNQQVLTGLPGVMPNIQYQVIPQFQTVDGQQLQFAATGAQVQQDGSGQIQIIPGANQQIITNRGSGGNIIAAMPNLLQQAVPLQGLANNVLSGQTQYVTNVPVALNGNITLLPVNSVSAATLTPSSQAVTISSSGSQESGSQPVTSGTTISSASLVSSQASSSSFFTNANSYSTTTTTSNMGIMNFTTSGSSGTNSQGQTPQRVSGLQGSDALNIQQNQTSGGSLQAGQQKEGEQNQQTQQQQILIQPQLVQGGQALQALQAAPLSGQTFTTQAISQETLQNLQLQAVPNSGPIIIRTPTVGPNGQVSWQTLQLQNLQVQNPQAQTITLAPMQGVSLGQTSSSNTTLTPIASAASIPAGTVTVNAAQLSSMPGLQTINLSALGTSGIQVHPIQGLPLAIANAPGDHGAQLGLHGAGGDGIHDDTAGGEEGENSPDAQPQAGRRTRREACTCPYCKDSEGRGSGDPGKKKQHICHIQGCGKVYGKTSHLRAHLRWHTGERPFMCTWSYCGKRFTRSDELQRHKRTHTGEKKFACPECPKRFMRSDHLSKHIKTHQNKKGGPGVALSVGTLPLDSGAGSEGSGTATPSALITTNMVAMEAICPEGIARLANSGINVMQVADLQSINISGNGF
Procedure, shortened: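 Measures mRNA induction of an Sp1-linked reporter in HepG2 cells 24 h post-dosing. Multiplexed reporters read by RT-PCR and capillary electrophoresis; DMSO serves as negative control and baseline.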

[16] = ATG_SREBP_CIS: Attagene CIS-FACTORIAL HepG2 Assay for human Sterol Regulatory Element Binding (SREBP) (AID 2282962); conditions: HepG2 Attagene cis-factorial SREBP reporter, mRNA; actives raise or lower the signal
Procedure, shortened: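 HepG2 cells transiently transfected with multiplexed cis-promoter reporter units sensing endogenous transcription factors; reporter mRNA measured 24 h after dosing by RT-PCR, 6-FAM labeling, HpaI digestion and capillary electrophoresis. Bidirectional fit versus DMSO.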

[17] = target: Signal transducer and activator of transcription 3 (Homo sapiens) (UniProt P40763); experiment: ATG_STAT3_CIS: Attagene CIS-FACTORIAL HepG2 Assay for human Signal Transducer and Activator of Transcription 3 (STAT3) (AID 2282963); conditions: HepG2, Attagene cis-factorial STAT3 reporter transcription; actives raise or lower the signal
Chain of Signal transducer and activator of transcription 3 (Homo sapiens) (P40763 whole entry, looked up): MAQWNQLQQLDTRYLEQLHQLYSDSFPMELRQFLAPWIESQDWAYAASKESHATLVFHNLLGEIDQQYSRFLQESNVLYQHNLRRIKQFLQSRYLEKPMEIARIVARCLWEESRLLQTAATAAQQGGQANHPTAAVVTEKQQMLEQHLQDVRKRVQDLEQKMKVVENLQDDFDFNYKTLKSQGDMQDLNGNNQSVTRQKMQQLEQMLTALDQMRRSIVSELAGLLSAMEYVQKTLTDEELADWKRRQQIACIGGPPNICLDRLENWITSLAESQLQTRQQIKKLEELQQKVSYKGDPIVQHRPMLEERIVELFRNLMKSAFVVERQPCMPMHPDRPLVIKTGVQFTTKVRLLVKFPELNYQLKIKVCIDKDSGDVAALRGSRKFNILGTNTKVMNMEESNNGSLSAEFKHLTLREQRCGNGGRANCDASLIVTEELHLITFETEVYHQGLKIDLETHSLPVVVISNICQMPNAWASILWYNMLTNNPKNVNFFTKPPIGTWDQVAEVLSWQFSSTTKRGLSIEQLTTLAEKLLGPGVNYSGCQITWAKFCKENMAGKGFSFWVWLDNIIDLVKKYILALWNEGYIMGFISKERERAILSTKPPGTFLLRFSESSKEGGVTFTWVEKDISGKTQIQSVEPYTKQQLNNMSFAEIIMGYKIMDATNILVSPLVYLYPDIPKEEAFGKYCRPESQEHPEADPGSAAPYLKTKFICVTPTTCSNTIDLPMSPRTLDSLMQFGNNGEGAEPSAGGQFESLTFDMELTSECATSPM
Procedure, shortened: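 HepG2 cells transiently transfected with cis-element-driven multiple reporter transcription units; after 24 h chemical exposure, reporter mRNA measured by RT-PCR, 6-FAM primer-extension labelling, HpaI digestion and capillary electrophoresis. Bidirectional fitting versus DMSO baseline.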

[18] = ATG_TA_CIS: Attagene CIS-FACTORIAL HepG2 Assay for human TA Basal Promoter (AID 2282964); conditions: HepG2 Attagene CIS-factorial TA basal promoter reporter; actives raise or lower the signal
Procedure, shortened: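 Steps: transfect HepG2 with MRTUs; dose 24 h; isolate RNA, DNase-treat, reverse-transcribe; PCR and FAM-label reporter cDNA; digest with HpaI 2h at 37 C; run capillary electrophoresis. Activity fitted both directions against DMSO.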

[19] = ATG_PPRE_CIS: Attagene CIS-FACTORIAL HepG2 Assay for human Peroxisome Proliferator-activated Response Element (PPRE) (AID 2282958); conditions: HepG2 PPRE cis-element reporter, Attagene transcription factor profiling; actives raise or lower the signal
Procedure, shortened: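 Transcript-level reporter induction in transfected HepG2 cells after 24 h chemical exposure, quantified by fluorescence from RT-PCR products separated by capillary electrophoresis.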

[20] = ATG_RORE_CIS: Attagene CIS-FACTORIAL HepG2 Assay for human RAR-related Orphan Receptor Element (RORE) (AID 2282959); conditions: HepG2 Attagene cis-factorial RORE reporter, mRNA; actives raise or lower the signal
Procedure, shortened: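 Multiplexed reporter assay measuring mRNA induction from a cis promoter element in transiently transfected HepG2 cells after 24 h treatment. Detection via RT-PCR and capillary electrophoresis fluorescence; DMSO serves as baseline.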

Measured: AC50

O=C(OCc1ccccc1)c1ccc(O)cc1
inactive: [2] | [3] | [5] | [6] | [8] | [15] | [17]
active: [1] 167 µM | [4] 187 µM | [7] 113 µM | [9] 168 µM | [10] 125 µM | [11] 63.7 µM | [12] 144 µM | [13] 26.8 µM | [14] 100 µM | [16] 72.8 µM | [18] 100 µM

C=C[Si](OCCOC)(OCCOC)OCCOC
active: [13] 1.74 µM
not listed: [20]
inactive: all other assays above

CC=CC(=O)OCC(C)C
not listed: [11] | [18]
inactive: all other assays above

COc1ccc(C(=O)c2ccccc2)c(O)c1
active: [2] 151 µM | [10] 130 µM | [11] 85.9 µM | [12] 149 µM | [13] 26.7 µM | [19] 121 µM | [20] 100 µM | [18] 121 µM
inactive: all other assays above

C=CC(=O)NC(C)(C)C
active: [2] 27.5 µM | [13] 26.9 µM
not listed: [19]
inactive: all other assays above

O=C(Cl)c1c(Cl)c(Cl)c(C(=O)Cl)c(Cl)c1Cl
active: [13] 27.9 µM
not listed: [12]
inactive: all other assays above

CCOC(=O)c1ccccc1C
not listed: [19]
inactive: all other assays above

CCOC(=O)OC(=O)OCC
not listed: [16] | [17] | [20]
inactive: all other assays above

CCCCC(=O)O
not listed: [18] | [19]
inactive: all other assays above

CCc1occc(=O)c1O
active: [13] 28.4 µM
not listed: [18] | [20]
inactive: all other assays above

CCCCCCCCCCCCCC(=O)OC(C)C
not listed: [11] | [17] | [18]
inactive: all other assays above

Nc1ccc(C(=O)O)cc1
not listed: [15]
inactive: all other assays above

[Cl][Sc]([Cl])[Cl]
not listed: [16] | [17] | [19] | [20]
inactive: all other assays above

CC/C=C\C/C=C\C/C=C\CCCCCCCC(=O)OC
active: [2] 25.7 µM | [7] 34 µM | [9] 74.9 µM | [13] 7.37 µM | [20] 164 µM | [15] 128 µM
not listed: [11] | [18]
inactive: all other assays above

CCCCCCOc1ccc(N)cc1
active: [13] 26.8 µM
not listed: [12] | [16] | [18] | [19]
inactive: all other assays above
